Compound activity deposited in PubChem by SRMLSC.
NADH enzymes – inhibition of NAD/NADH coupling enzymes, library profiling; 65,000 compounds, 0.02% hits; coupled PK/LDH NADH assays, four targets; IC50, µM (series often up to 10 µM), without a hit: at the highest dose inhibition;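 active = single-dose screening hits from any of four coupled enzyme assays that gave an IC50 when retested across doses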;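 note: the DPM-DC format reads NADH fluorescence rather than 340 nm absorbance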
Spn DPM-DC inh – blocks S. pneumoniae diphosphomevalonate decarboxylase. purified DPM-DC, PK/LDH coupled NADH fluorescence. calls only at 10 µM. 65,000 compounds, 0.49% hits;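 active = the 320 compounds with the highest percent inhibition in the single-dose primary screen, excluding strongly autofluorescent ones, cut at about 32% in these data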;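 note: kinetic rate of NADH fluorescence loss reporting ADP formed by the decarboxylase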
Abs 340nm – absorbance at 340 nm | compound absorbance at 340 nm, fold over control | fold change at 10 µM | 65,000 tested, under 10 active | AID 708;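 active = at 10 µM dose, initial 340 nm absorbance at least 2 fold that of control wells; inactive = change under 2 fold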;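 note: initial absorbance extrapolated from kinetic A340 decline of NADH oxidation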
PMK inhibit – S. pneumoniae PMK inhibition. purified PMK, PK/LDH-coupled NADH absorbance 340 nm. 65,000 compounds, 0.49% hits. inhibition, % at 10 µM;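 active = top-ranked compounds by inhibition in the single 10 µM screen, taking a fixed number of the strongest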;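 note: 0% = full reaction with DMSO carrier and 100% = background rate without enzyme reaction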
Spn MK inh – inhibitors of Streptococcus pneumoniae mevalonate kinase; purified MK, PK/LDH-coupled NADH absorbance 340 nm; inhibition, % at 10 µM; 65,000 compounds, 0.48% hits; AID 555;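 active = ranked among the strongest by inhibition in the single 10 µM screen, a fixed top-ranked set picked for dose follow-up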
Fluor 339 460 – intrinsic fluorescence of library compounds, ex339/em460 – biochemical, MLSMR library, data from DPM-DC assay, artefact control, profiling panel. 65,000 compounds, 5.5% hits. compound autofluorescence, ex339/em460 nm, NADH buffer; stronger effect = higher value; 1 = no-compound wells, NADH background. fluorescence fold increase at 10 µM;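 active = at 10 µM, mean starting fluorescence two-fold or more over control wells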;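 note: signal is the first read of a kinetic run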
An asterisk follows results filed as active. Shown are actives, neighbours in structure and some others; about 6.8% of the full set was active somewhere.

Cc1occc1-c1nnc(SCC(=O)N2CCOCC2)n1CCc1ccccc1 was read as NADH enzymes 8.0%, Spn DPM-DC inh inactive, Abs 340nm 0.97, PMK inhibit 13.0, Spn MK inh 10.0 and Fluor 339 460 1.04.
`Cc1sc2ncn(CC(=O)OC(C)C(=O)NC(C)(C)C)c(=O)c2c1C` (configuration not stated) gave NADH enzymes 4.0%, Spn DPM-DC inh inactive, Abs 340nm 1.06, PMK inhibit 8.0, Spn MK inh 4.0 and Fluor 339 460 1.13.
For Cc1onc(-c2ccccc2)c1C(=O)Nc1nnc(-c2ccncc2)s1 the results were NADH enzymes 8.0%, Abs 340nm 1.19, PMK inhibit 10.0, Spn MK inh 6.0 and Fluor 339 460 3.76*.
Screening Cc1ccc2nc3ccc(N4CCN(C)CC4)nn3c(=O)c2c1 returned NADH enzymes 6.0%, Spn DPM-DC inh inactive, Abs 340nm 1.09, PMK inhibit 7.0, Spn MK inh 0.0 and Fluor 339 460 2.32*.
`Nc1c(C(=O)NCC2CCCO2)c2nc3ccccc3nc2n1-c1ccccc1` (configuration not stated) gave NADH enzymes 8.0%, Abs 340nm 1.06, PMK inhibit 15.0, Spn MK inh 0.0 and Fluor 339 460 4.93*.
`OCn1ncn(-c2ccccc2)c1=S` gave NADH enzymes 6.0%, Spn DPM-DC inh inactive, Abs 340nm 0.98, PMK inhibit 6.0, Spn MK inh 13.0 and Fluor 339 460 1.07.
Cc1nc(CCNC(=O)COc2ccccc2)cs1 was read as NADH enzymes 4.0%, Spn DPM-DC inh inactive, Abs 340nm 1.04, PMK inhibit 9.0, Spn MK inh 3.0 and Fluor 339 460 1.09.
`CCCCCCOC(=O)C(C#N)c1nc2ccccc2nc1N1CCN(C)CC1` (configuration not stated) gave NADH enzymes 8.0%, Abs 340nm 1.04, PMK inhibit 10.0, Spn MK inh 5.0 and Fluor 339 460 3.92*.
Screening Nc1c(C(=O)Nc2ccc(F)cc2)sc2nc(-c3ccco3)ccc12 returned NADH enzymes 3.0%, Abs 340nm 1.11, PMK inhibit 0.0, Spn MK inh 5.0 and Fluor 339 460 3.77*.
CC(=O)Nc1ccc(NC(=O)c2c(C)nc3ccccn23)cc1 was read as NADH enzymes 9.0%, Spn DPM-DC inh inactive, Abs 340nm 0.99, PMK inhibit 20.0, Spn MK inh 0.0 and Fluor 339 460 1.03.
COc1ccc(N2CCN(C(=O)CSc3nnc(Cn4nnc5ccccc54)n3C)CC2)cc1 was read as NADH enzymes 4.0%, Spn DPM-DC inh inactive, Abs 340nm 0.97, PMK inhibit 8.0, Spn MK inh 11.0 and Fluor 339 460 1.01.
`COc1cccc(-c2nn(C)c3sc(C(=O)NCc4ccccn4)cc23)c1` gave NADH enzymes 7.0%, Abs 340nm 1.05, PMK inhibit 7.0, Spn MK inh 7.0 and Fluor 339 460 4.91*.
Screening Cc1cc2nc(-c3ccc(NC(=O)C(C)C)cc3)oc2cc1C returned NADH enzymes 0.0%, Abs 340nm 1.13, PMK inhibit 0.0, Spn MK inh 0.0 and Fluor 339 460 2.19*.
Screening Cc1cc2c3nonc3ccc2n1-c1ccccc1 returned NADH enzymes 6.0%, Abs 340nm 1.04, PMK inhibit 6.0, Spn MK inh 6.0 and Fluor 339 460 2.25*.
Screening CCOC(=O)CNC(=O)c1sc2nc(C)cc(C)c2c1N returned NADH enzymes 13.0%, Abs 340nm 1.08, PMK inhibit 16.0, Spn MK inh 10.0 and Fluor 339 460 3.87*.
For Cc1cc(C(=O)OCC(=O)Nc2ncc(C(F)(F)F)cc2Cl)c(C)o1 the results were NADH enzymes 6.0%, Spn DPM-DC inh inactive, Abs 340nm 1.04, PMK inhibit 9.0, Spn MK inh 9.0 and Fluor 339 460 1.07.
Screening Cc1cc(Nc2ccccc2)nc(-c2ccccc2O)n1 returned NADH enzymes 4.0%, Spn DPM-DC inh inactive, Abs 340nm 1.12, PMK inhibit 9.0, Spn MK inh 2.0 and Fluor 339 460 2.17*.
COc1ccc(C(O)P(=O)(O)CCc2ccccc2)cc1 (configuration not stated) was read as NADH enzymes 2.0%, Spn DPM-DC inh inactive, Abs 340nm 1.04, PMK inhibit 5.0, Spn MK inh 0.0 and Fluor 339 460 1.12.
`CC(C)(C)NC(=O)COC(=O)c1snc(C(=O)NC2CCCCC2)c1N` gave NADH enzymes 3.0%, Abs 340nm 1.04, PMK inhibit 10.0, Spn MK inh 4.0 and Fluor 339 460 2.08*.
For Cc1ccc(-c2cn3c(=S)[nH]nc3s2)cc1 the results were NADH enzymes 46.0%, Spn DPM-DC inh inactive, Abs 340nm 1.1, PMK inhibit 16.0, Spn MK inh 99.0* and Fluor 339 460 1.02.
For COc1ccc(-c2cc3ccc(OCc4nn[nH]n4)cc3oc2=O)cc1OC the results were NADH enzymes 7.0%, Spn DPM-DC inh inactive, Abs 340nm 1.24, PMK inhibit 9.0, Spn MK inh 0.0 and Fluor 339 460 1.81.
`Cc1cccc2cc(C#N)c(NCCCn3ccnc3)nc12` gave NADH enzymes 12.0%, Spn DPM-DC inh inactive, Abs 340nm 0.98, PMK inhibit 17.0, Spn MK inh 0.0 and Fluor 339 460 2.59*.
For CS(=O)(=O)N1CCCC(c2nc(-c3ccc(S(=O)(=O)NCc4ccccc4)cc3)no2)C1 (configuration not stated) the results were NADH enzymes 3.0%, Spn DPM-DC inh inactive, Abs 340nm 1.02, PMK inhibit 1.0, Spn MK inh 8.0 and Fluor 339 460 1.06.
Screening CC1CCCCC1n1c(=S)[nH]c2ccccc2c1=O (configuration not stated) returned NADH enzymes 5.0%, Spn DPM-DC inh inactive, Abs 340nm 1.04, PMK inhibit 4.0, Spn MK inh 11.0 and Fluor 339 460 1.05.
`Cc1cccn2c(=O)c3cc(C(=O)N(C)C)n(C)c3nc12` gave NADH enzymes 9.0%, Abs 340nm 1.11, PMK inhibit 10.0, Spn MK inh 8.0 and Fluor 339 460 4.93*.
Screening Cn1c(SCC(N)=O)nnc1C1CCN(C(=O)NCc2ccccc2)CC1 returned NADH enzymes 3.0%, Spn DPM-DC inh inactive, Abs 340nm 0.98, PMK inhibit 12.0, Spn MK inh 0.0 and Fluor 339 460 1.04.
Screening CCC(=O)c1cc2c(cc1NC(=O)C(C)C)OCCO2 returned NADH enzymes 5.0%, Spn DPM-DC inh inactive, Abs 340nm 1.03, PMK inhibit 11.0, Spn MK inh 3.0 and Fluor 339 460 2.06*.
`CCOC(=O)c1sc2nc(C)cc(C)c2c1N` gave NADH enzymes 4.0%, Abs 340nm 1.02, PMK inhibit 8.0, Spn MK inh 6.0 and Fluor 339 460 2.4*.
